From PubChem BioAssay AID1159580 (chemical genetic matrix, 2015)
Several values for one entry are separate records, joined by “and”; a condition that tells them apart may be missing. Equal entries are not always repeated. The whole screen tested about 5,500 compounds, of which about 2,000 (36%) were called active. Inconclusive results (about 18%) are left out. No stated cut-off is given here; in the data, active means normalized growth mostly below about 0.91 (no sharp cut-off); inconclusive means no clear call, values can overlap the other calls; inactive means mostly above about 0.92. The list shows a part of the results.

Test: chemical genetic growth profiling, strain panel (AID 1159580);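 further: tested at 20 µM; growth read once vehicle control cultures reached saturation at 30 °C; 1 = growth at the plate median or of vehicle wells; lower values mean less growth of the strain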
Details: S. cerevisiae deletion strains, growth OD

Measured: normalized growth

NC1(C(=O)O)CCCC1
inactive: locus YAL013W, strain DEP1, active compounds read low 1 | locus YAL021C, strain ccr4, active compounds read low 1.01 | locus YAL026C, strain drs2, active compounds read low 1.02 | locus YAL030W, strain snc1, active compounds read low 1.02 | locus YBL061C, strain skt5, active compounds read low 1.01 | locus YBR009C, strain hhf1, active compounds read low 1 | locus YBR021W, strain FUR4, active compounds read low 0.989 | locus YBR023C, strain chs3, active compounds read low 1.02 | locus YBR171W, strain sec66, active compounds read low 1.03 | locus YBR229C, strain ROT2, active compounds read low 1.01 | locus YBR231C, strain swc5, active compounds read low 1.02 | locus YBR279W, strain paf1, active compounds read low 1.01 | locus YCL011C, strain gbp2, active compounds read low 1.02 | locus YCL016C, strain dcc1, active compounds read low 1.01 | locus YCL029C, strain bik1, active compounds read low 1.02 | locus YCL061C, strain MRC1, active compounds read low 1.02 | locus YCL069W, strain vba3, active compounds read low 1.02 | locus YCR088W, strain abp1, active compounds read low 1.02 | locus YDL005C, strain med2, active compounds read low 1.01 | locus YDL035C, strain GPR1, active compounds read low 1.01 | locus YDL040C, strain nat1, active compounds read low 1.01 | locus YDL074C, strain BRE1, active compounds read low 1.02 | locus YDL101C, strain DUN1, active compounds read low 1 | locus YDL134C, strain PPH21, active compounds read low 0.998 | locus YDL185W, strain tfp1, active compounds read low 0.989 | locus YDL192W, strain arf1, active compounds read low 0.998 | locus YDR001C, strain nth1, active compounds read low 1.02 | locus YDR069C, strain doa4, active compounds read low 1.03 | locus YDR101C, strain arx1, active compounds read low 1.01 | locus YDR137W, strain rgp1, active compounds read low 1 | locus YDR150W, strain NUM1, active compounds read low 1.01 | locus YDR159W, strain sac3, active compounds read low 0.995 | locus YDR162C, strain NBP2, active compounds read low 1.01 | locus YDR195W, strain ref2 1.03 | locus YDR297W, strain sur2, active compounds read low 1.01 | locus YDR318W, strain mcm21, active compounds read low 0.996 | locus YDR334W, strain swr1, active compounds read low 1.01 | locus YDR335W, strain msn5, active compounds read low 1.01 | locus YDR388W, active compounds read low 0.998 | locus YDR392W, strain spt3, active compounds read low 1.01 | locus YDR502C, strain sam2, active compounds read low 0.99 | locus YEL003W, strain gim4, active compounds read low 1.02 | locus YEL037C, strain rad23, active compounds read low 1.02 | locus YEL061C, strain CIN8 (second series), active compounds read low 1.02 | locus YEL061C, strain CIN8, active compounds read low 1.01 | locus YER015W, strain faa2, active compounds read low 1.02 | locus YER016W, strain bim1, active compounds read low 1.01 | locus YER110C, active compounds read low 1 | locus YER111C, strain swi4, active compounds read low 1.03 | locus YER155C, strain BEM2 (second series), active compounds read low 1.07 | locus YER155C, strain BEM2, active compounds read low 0.997 | locus YER167W, strain BCK2, active compounds read low 1.01 | locus YFR010W, strain ubp6, active compounds read low 1.02 | locus YGL078C, strain dbp3, active compounds read low 0.989 | locus YGL086W, strain mad1, active compounds read low 0.994 | locus YGL167C, strain pmr1, active compounds read low 1.01 | locus YGL173C, strain kem1, active compounds read low 1.02 | locus YGL227W, strain vid30, active compounds read low 1.02 | locus YGL240W, strain doc1, active compounds read low 1.04 | locus YGL248W, strain PDE1, active compounds read low 1.01 | locus YGL253W, strain hxk2, active compounds read low 1.02 | locus YGR135W, strain pre9, active compounds read low 0.998 | locus YGR252W, strain gcn5, active compounds read low 0.935 | locus YHR013C, strain ard1, active compounds read low 1.07 | locus YHR027C, strain rpn1, active compounds read low 1.01 | locus YHR030C, strain SLT2, active compounds read low 1.01 | locus YHR079C, strain IRE1 (second series), active compounds read low 0.996 | locus YHR079C, strain IRE1, active compounds read low 1.04 | locus YHR094C, strain hxt1, active compounds read low 0.998 | locus YHR129C, strain ARP1, active compounds read low 1.01 | locus YHR142W, strain chs7, active compounds read low 1.03 | locus YHR200W, strain rpn10, active compounds read low 0.997 | locus YIL066C, strain RNR3, active compounds read low 1.02 | locus YIL073C, strain SPO22, active compounds read low 1.02 | locus YIL125W, strain kgd1, active compounds read low 1 | locus YIR030C, strain dcg1, active compounds read low 1.01 | locus YJL092W, strain hpr5, active compounds read low 1.03 | locus YJL095W, strain BCK1 (second series), active compounds read low 1.01 | locus YJL095W, strain BCK1, active compounds read low 1.01 and 1.02 | locus YJL115W, strain asf1, active compounds read low 1.03 | locus YJL129C, strain trk1, active compounds read low 1.06 | locus YJL134W, strain LCB3, active compounds read low 1.01 | locus YJL154C, strain vps35, active compounds read low 1.02 | locus YJL164C, strain tpk1, active compounds read low 1.02 | locus YJL166W, strain qcr8, active compounds read low 1.02 | locus YJL168C, strain set2, active compounds read low 0.994 | locus YJL187C, strain SWE1 (second series), active compounds read low 1.01 | locus YJR043C, strain POL32, active compounds read low 1 | locus YJR066W, strain TOR1, active compounds read low 0.975
